Experimental data taken from PubChem BioAssay.
Unmarked numbers belong to inactive results. Activity calls are given as the source filed them.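 The calls were made as follows, unless noted: active = mean inhibition above 46.5%, the solvent-only control mean plus 3 SD; inactive = the rest.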

Columns and labels:
[1] = tested on: transactivating tegument protein VP16 (Human herpesvirus 1); assay: VP16 transactivation reporter inhibitors, counter-screen for SRC2 inhibitor project, cell-based, luminescence, single concentration (AID 652007; in the data active = inhibition above about 36%); conditions: cell-based VP16 transactivation luciferase reporter, at 8.9 µM, hits give high values
[2] = molecular target: Nuclear receptor coactivator 2 (Homo sapiens) (UniProt Q15596); assay: SRC2 coactivator transcriptional activity inhibitors, confirmation, cell-based, luminescence, HEK293, triplicate (AID 652008); conditions: HEK293 GAL4-SRC2 luciferase reporter, at 8.9 µM, hits give high values;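 also: 0% = DMSO-treated cells and 100% = Gossypol at 36 µM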
Nuclear receptor coactivator 2 (Homo sapiens), sequence (Q15596 whole entry, looked up, the tested form may be a part): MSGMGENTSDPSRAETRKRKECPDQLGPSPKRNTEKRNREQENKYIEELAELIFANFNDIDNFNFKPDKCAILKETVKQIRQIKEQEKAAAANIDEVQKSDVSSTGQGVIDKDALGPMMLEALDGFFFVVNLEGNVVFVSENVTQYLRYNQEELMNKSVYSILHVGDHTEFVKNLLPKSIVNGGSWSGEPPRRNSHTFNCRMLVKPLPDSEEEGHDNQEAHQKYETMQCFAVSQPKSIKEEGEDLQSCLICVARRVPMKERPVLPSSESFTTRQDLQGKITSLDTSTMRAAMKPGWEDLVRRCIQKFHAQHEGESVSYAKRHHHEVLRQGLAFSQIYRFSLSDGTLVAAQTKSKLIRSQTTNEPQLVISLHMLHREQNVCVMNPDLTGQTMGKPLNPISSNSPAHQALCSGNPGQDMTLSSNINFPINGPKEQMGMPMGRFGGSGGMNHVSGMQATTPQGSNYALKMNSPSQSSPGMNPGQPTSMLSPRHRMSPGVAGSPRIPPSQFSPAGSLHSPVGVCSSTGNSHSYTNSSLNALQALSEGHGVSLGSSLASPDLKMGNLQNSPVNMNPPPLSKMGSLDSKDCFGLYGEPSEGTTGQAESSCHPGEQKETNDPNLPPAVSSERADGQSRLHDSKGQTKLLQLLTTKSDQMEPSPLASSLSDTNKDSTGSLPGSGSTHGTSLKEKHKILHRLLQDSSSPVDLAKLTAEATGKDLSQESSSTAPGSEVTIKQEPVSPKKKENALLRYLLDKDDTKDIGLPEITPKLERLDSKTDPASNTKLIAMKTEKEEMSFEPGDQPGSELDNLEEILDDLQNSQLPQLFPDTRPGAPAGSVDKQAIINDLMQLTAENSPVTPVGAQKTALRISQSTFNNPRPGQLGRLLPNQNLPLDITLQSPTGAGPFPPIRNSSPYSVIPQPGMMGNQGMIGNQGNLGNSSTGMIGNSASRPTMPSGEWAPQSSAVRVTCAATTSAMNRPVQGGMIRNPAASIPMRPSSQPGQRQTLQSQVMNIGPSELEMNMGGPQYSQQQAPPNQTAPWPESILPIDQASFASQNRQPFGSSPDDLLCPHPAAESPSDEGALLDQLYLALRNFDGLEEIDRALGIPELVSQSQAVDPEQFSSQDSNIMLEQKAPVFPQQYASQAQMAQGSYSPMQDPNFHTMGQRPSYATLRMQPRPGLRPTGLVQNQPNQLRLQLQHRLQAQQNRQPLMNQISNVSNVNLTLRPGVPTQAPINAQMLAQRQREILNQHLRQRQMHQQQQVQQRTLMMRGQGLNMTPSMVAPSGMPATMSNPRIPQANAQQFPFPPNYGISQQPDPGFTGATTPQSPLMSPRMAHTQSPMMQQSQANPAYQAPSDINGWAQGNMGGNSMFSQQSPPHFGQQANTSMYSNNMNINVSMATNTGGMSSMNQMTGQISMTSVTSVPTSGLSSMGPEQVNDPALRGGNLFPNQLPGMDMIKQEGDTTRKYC

| SMILES | inhibition [1] | inhibition [2] |
| --- | --- | --- |
| COC(=O)[C@]12C[C@H](CC(=O)N3CCCCC3)C(=O)N(Cc3ccco3)C1=C[C@H](C(C)C)O[C@@H]2C1CC1 | -5.52% | -14.3% |
| COc1cc(-c2nnc(-c3cc(-c4ccccc4)nc4ccccc34)o2)cc(OC)c1OC | -13.1% | -5.55% |
| Nc1nonc1-n1nnc(C(=O)N/N=C/c2ccccc2Br)c1CN1CCCC1 | -7.5% | -12.4% |
| COc1cccc(NC(=O)Nc2nnc(CC(=O)NCc3ccccc3)s2)c1 | -17.5% | 24.5% |
| O=C(CCl)Nc1ccccc1C(=O)NCc1ccccc1 | 0.94% | 42.9% |
| COc1ccc(S(=O)(=O)N2CCCC(C(=O)NCc3ccncc3)C2)cc1 (stereo not drawn) | -0.24% | 10.6% |
| O=C(COc1ccc2c(c1)CCC2)Nc1ccccn1 | 2.76% | 41% |
| Clc1cccc(CN2CCN(c3ncc(Cc4ccccc4)cn3)CC2)c1Cl | -0.77% | 24.5% |
| COc1ccc(-c2csc3ncnc(NCCO)c23)cc1 | 3.39% | 47.1% (active) |
| CC(C)(C)c1nnc2sc(SCC(=O)c3cccs3)nn2c1=O | 15.5% | 30% |
| CCOC(=O)CSc1[nH]c2cc(OC)ccc2c1[N+](=O)[O-] | -31.1% | 3.3% |
| COc1cc2[nH]c3c(=O)n4c(nc3c2cc1OC)SCCC4 | -66.2% | 13.4% |
| Cc1ccccc1N(Cc1cc(=O)[nH]c2ccccc12)C(=O)CCl | 44.6% (active) | 76.7% (active) |
| Cn1nnnc1Sc1ncnc2scc(-c3ccc(Br)cc3)c12 | 25% | 37.2% |
| CCS(=O)(=O)c1cc([N+](=O)[O-])c(Sc2ccccc2NC(C)=O)s1 | -21% | -26.1% |
| Cc1cc(OCC(=O)Nc2ccncc2)cc(C)c1Cl | 4.55% | 11.3% |
| Cc1ccc(C)c(NC(=O)COc2coc(CN3CCc4ccccc4C3)cc2=O)c1 | -2.11% | 22.7% |
| O=C(NC1CC1)c1ccc(-c2nc3ccccc3s2)s1 | -51.1% | 16.9% |
| Cc1ccc(C2=[N+]([O-])C3(CCCCC3=O)N(O)C2(C)C)cc1 (stereo not drawn) | -5.08% | -2.69% |
| O=C(CN1C(=O)NC2(CCCCCC2)C1=O)Nc1ccc(Br)cc1Br | -12.2% | 2.3% |
| COc1ccc2nc(-c3ccc(N)cc3)[nH]c2c1 | -62.2% | 49.5% (active) |
| CN(C)c1ccc(NC(=S)c2ccccn2)cc1 | 1.77% | 59.6% (active) |
| CCn1ccnc1CNC(=O)C1CCC(=O)N(Cc2ccccc2F)C1 (stereo not drawn) | -4.87% | -23.7% |
| Cn1nnnc1Sc1ncnc2scc(-c3ccsc3)c12 | 18.3% | 45% |
| CCC(C)C(NC(=O)OCc1ccccc1)C(=O)OCN1C(=O)c2ccccc2C1=O (stereo not drawn) | -13.9% | -8.71% |

| SMILES | inhibition [1] | inhibition [2] |
| --- | --- | --- |
| CCOc1ccc(-c2nc(CSCC(=O)N3CCN(c4cccc(OC)c4)CC3)c(C)o2)cc1 | 23.2% | 49.8% (active) |
| O=C(O)CCCc1ccc2c(c1)CCc1ccccc1-2 | 29.6% | 77.1% (active) |
| O=[N+]([O-])c1ccc(Oc2ccc(F)cc2Br)c2ccncc12 | 7.49% | 50.2% (active) |
| CN(C)c1ccc(C2Nc3ccccc3C(=O)N2CCCN2CCOCC2)cc1 (stereo not drawn) | -12.2% | 2.92% |
| O=C(c1cc2sccc2n1Cc1ccc(F)cc1)N1CCN(c2nc3ccccc3s2)CC1 | 6.21% | 36.9% |
| O=c1[nH]c2ccc(Br)cc2c(=O)o1 | 44.5% (active) | 34.9% |
| Cc1ccc(C2CC(c3cccs3)=NN2C(=O)CCl)cc1 (stereo not drawn) | 6.45% | 38.9% |
| COc1cccc(N2CCN(C(=O)c3ccc(CS(=O)c4ccc(Cl)cc4)o3)CC2)c1 (stereo not drawn) | 19.7% | 14.5% |
| O=C1CSc2ccc(C(=O)Nc3cccc(S(=O)(=O)Nc4ccc(Br)cc4)c3)cc2N1 | 11.2% | 25.2% |
| Cc1cc(C(=O)C(C)OC(=O)c2ccc(NC(=O)CC#N)cc2)c(C)n1-c1ccccc1 (stereo not drawn) | -36% | 26.3% |
| CC(C)(C)c1ccc(/C=C/C(=O)NCCCN2CCOCC2)cc1 | -13.2% | 4.98% |
| O=S(=O)(c1ccc(NC(=S)NCc2ccco2)cc1)N1CCCCC1 | -14.6% | 4.68% |
| Cc1ccc(NC(=O)C2CCN(S(=O)(=O)c3cc([N+](=O)[O-])ccc3Cl)CC2)nc1 | 10.7% | 24.3% |
| O=C(NCc1cccnc1)/C(=C\c1ccc(-c2ccc(Cl)c(Cl)c2)o1)S(=O)(=O)c1ccccc1 | 75.3% (active) | 66.9% (active) |
| Cc1cc(Cl)n2c(nc3ccccc32)c1C#N | 4.56% | 28.4% |
| COC(=O)C1=C(C)N(Cc2ccccc2C(F)(F)F)C(=NCc2ccccc2)NC1c1ccc(Cl)cc1 (stereo not drawn) | 2.66% | 1.39% |
| Cc1cc(N2CCOCC2)c2c(N)cc(C)c(C)c2n1 | -7.44% | -11.2% |
| CCOc1ccc(-c2cc(CCCC(=O)Nc3cc(OC)ccc3OC)no2)cc1 | 47.9% (active) | 79.5% (active) |
| Cc1cc(C(=O)CN2C(=O)c3ccccc3S2(=O)=O)c(C)n1-c1ccccc1 | -10.4% | 55.4% (active) |
| Cc1ccc2nc(C)cc(Nc3ccc4c(c3)OCCO4)c2c1 | -23.7% | 0.71% |
| CCC(C)[C@H](NC(=O)N1CCn2c1nc1ccccc12)C(=O)NCc1ccc(OC)cc1 (stereo partly drawn) | -13% | 8.36% |
| CC(C)OC(=O)c1ccc(NCc2cc(O)ccc2O)cc1Cl | 19.4% | 89.1% (active) |
| COc1ccc(N(C(=O)CCl)C(C(=O)NCCc2ccccc2)c2cccs2)cc1 (stereo not drawn) | 32.7% | 58.1% (active) |
| Cc1cc(F)ccc1NC(=O)CCc1c(C)nn(-c2ccc(N3CCCCC3)nn2)c1C | -53% | 3.56% |
| O=C(CCCN1C(=O)/C(=C/c2ccccc2Cl)SC1=S)NNC(=O)c1ccc(Cl)cc1 | 73.7% (active) | 82% (active) |

| SMILES | inhibition [1] | inhibition [2] |
| --- | --- | --- |
| [2H]C(CCOS(N)(=O)=O)c1ccc(C(C)(C)C)cc1 (stereo not drawn) | 13.7% | 41.4% |
| CC(=O)c1ccc(OCCCC(=O)Nc2ccc(C)c(S(=O)(=O)N3CCCCC3)c2)cc1 | -1.11% | -2.06% |
| Cc1nc([N+](=O)[O-])c(Br)n1Cc1ccccc1 | 3.69% | 11.9% |
| C[n+]1ccccc1/C=C/c1ccccc1Cl | -18.2% | -7.01% |
| COc1ccc(NC(=O)C2(C)Cc3c(-c4cccc(NC(C)=O)c4)ccnc3O2)cc1 (stereo not drawn) | -10.6% | 1.6% |
| O=[N+]([O-])c1ccc(S(=O)(=O)c2ccccc2)nc1 | 51.9% (active) | 36% |
| O=C1C(N2CCOCC2)=C(n2nnc3ccccc32)C(=O)c2ccccc21 | 43.9% (active) | 34.6% |
| O=C(O)CCCc1nc(-c2ccc(Cl)cc2)no1 | 20.7% | 30% |
| CCC(=O)N1N=C(c2cccs2)CC1c1ccc(C)cc1 (stereo not drawn) | -15.8% | -13.8% |
| Cc1cc(C2=NNC(=NC3CC3)SC2)c(C)n1Cc1ccco1 | 78.6% (active) | 93.6% (active) |
| CC(NC(=O)CCc1nnc(-c2ccc(-c3ccccc3)cc2)o1)c1nccs1 (stereo not drawn) | 17% | 58.5% (active) |
| CCc1ccc(C(=O)N2CCN(c3ccc(NC(=O)c4cccnc4)cc3)CC2)cc1 | -14.2% | -9.49% |
| O=C(NCCc1ccccc1)C(c1cccs1)N(C(=O)CCl)c1ccc(Cl)cc1 (stereo not drawn) | 22.9% | 52.8% (active) |
| CCOc1ccc(-c2nc(CSCC(=O)NCc3ccco3)c(C)o2)cc1 | -11.2% | 37% |
| CCS(=O)(=O)c1ncc(Cl)c(C(=O)Nc2ccc(C)cc2)n1 | 1.43% | 0.68% |
| CCCc1cc(=O)n2nc(N3CCC(C(=O)N4CCN(c5cccc(OC)c5)CC4)CC3)sc2n1 | -1.33% | 17.2% |
| Oc1ccc(N=Nc2ccc3c(c2)OCCO3)c(O)c1 | -71.4% | 35.1% |
| Cc1ccc(C(=O)Nc2ncc([N+](=O)[O-])s2)cc1 | -7.15% | 57.7% (active) |
| Cc1cc(Cl)c(S(=O)(=O)N2CCN(c3ccccn3)CC2)cc1OCC(=O)NC1CCCCC1 | 10.5% | 16.3% |
| O=C(c1ccc(Cl)cc1)C(CN1CCCCC1)c1ccccc1 (stereo not drawn) | 32.9% | 57.8% (active) |
| NS(=O)(=O)c1ccc(NC(=O)COc2ccc(C(=O)c3ccc(F)cc3)cc2)cc1 | -1.97% | -2.94% |
| Cc1nn(C)c(Cl)c1NC(=O)OCc1ccc(Cl)cc1Cl | 10.8% | 16.2% |
| CCn1c(=O)c2c(cnn2C)c2ccccc21 | 25.8% | 50.6% (active) |
| Cc1ccc2sc(N(CCCN(C)C)C(=O)CN3C(=O)c4ccccc4C3=O)nc2c1C | -2.35% | 3.74% |
